# In the supplement of paper PMC10338343:
# ± gives the standard deviation. In all, about 3,000 sequences were measured (“pre-steady-state target cleavage rate”: median about 0.0079, highest 2% from about 0.2 on). This is one part of a sample in which the highest values are shown more often than they occur.
# Tested on: MILI (PIWIL2) piRISC loaded with piRNA #2 (26 nt)
# Assay: pre-steady-state target cleavage rate (min^-1); MIWI and MILI are mouse PIWI proteins and EfPiwi is from a freshwater sponge; tags in brackets are library labels; higher = faster piRNA-guided slicing of the target
# Conditions: guide: piRNA #2 5'p-UUAGGUAACCCAGUAGAUCCAGAGGA; auxiliary factor: 500 nM mouse GTSF1
# Protocol: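 Cleave-'n-Seq: a library of target RNAs (target site embedded in constant flanks, ACAGCATTCCGCGTTAGTGATATCCG... 5' flank; DNA-blocked outside the site) at 0.1 nM was incubated with 1 nM active mouse MILI or MIWI piRISC (synthetic 5'-monophosphorylated piRNA guide) with or without 500 nM mouse GTSF1 at 33 °C for 1 min to 16 h. Uncleaved targets were sequenced and normalised to non-target controls, and the pooled three trials were fitted to a burst-and-steady-state model to give the pre-steady-state cleavage rate (min^-1; k3 is constrained to at most 1e-4). Sequence is the target site only; target names encode pairing extent (gX:gY) and contiguous / 1-mismatch / 2-mismatch / bulge geometry. Fits with R² ≤ 0 are excluded.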
row,Sequence,pre-steady-state target cleavage rate
1,CUUAUCCUCUGCAUCUACUGGGAUACCUAA,0.0522 ± 0.025
2,CUUAACCUCUGGAACUACUGGGUUACGUAA,0.118 ± 0.051
3,CUUAACCUCUGGAUCAACUGGGUUUCCUAA,0.101 ± 0.038
4,CUUAUCCUCUGGUUCUACUGGGUUACGUAA,0.634 ± 0.25
5,CUUAUCCUCUGGAACUACUGGGUUACCUUA,0.266 ± 0.073
6,CUUAUACCUCUGGAUCUACUGGGUUACCUAA,0.251 ± 0.058
7,CUUAUCCUCUGCAUCUACUGGGUUACCUUA,0.466 ± 0.13
8,CUUAAGGACUGGAUCUACUGGGUUACCUAA [g2:g22:cont:t1A],0.0428 ± 0.02
9,CUUAUCCUCUGGAUCACUGGGUUACCUAA,0.0129 ± 0.0061
10,CUUAAGGAGAGGAUCUACAGGGUUACCUUA,0.0102 ± 0.0051
11,CUUAAGGUCUGGACUCUACUGGGUUACCUAA,0.0367 ± 0.014
12,CUUAUCCUCUGGAUCUACUGGGUUACCUGA,0.838 ± 0.37
13,CUUAACCUCUCGAUCUACUGGGUUUCCUAA,0.138 ± 0.035
14,CUUAAGGUGUGGAUCAACUGGGUUACCUAA,0.014 ± 0.0076
15,CUUAUCCUCUGCUUCUACUGGGUUACCUAA,0.157 ± 0.026
16,CUUAAGCUCUGGAUCUACAGGGUUACGUAA,0.0394 ± 0.01
17,CUUAUCCUCUGGAUGUACUGGGUAACCUAA,0.0198 ± 0.0082
18,CUUAAGCUCUGGAGCUACUGGGUUACCUAA,0.0783 ± 0.014
19,CUUAAGCUCUCGGAUCUACUGGGUUACCUAA,0.064 ± 0.015
20,CUUAAGCUCUCGAUCUACUGGGUUACCUAA,0.113 ± 0.019
21,CUUAUCCUCUGGCAUCUACUGGGUUACCUAA,2.56 ± 1.7
22,CUUAAGGACAGGAUCUACAGGGUUACCUAA,0.0375 ± 0.014
23,CUUAAGGUCUGGAUCUAGUGGGUUACGUAA,0.0114 ± 0.004
24,CUUAUCCUCUGGAUCUACAGGGUUACCUAA,0.119 ± 0.016
25,CUUAAGCUCUGGUUCUACUGGGUUACCAAA,0.199 ± 0.063

row,Sequence,pre-steady-state target cleavage rate
1,CUUAUCCUCUGGAUCUAGUGGGUUUCCUAA,0.055 ± 0.016
2,CUUAAGCUCUGGAUCUAGUGGGUUACCUAA,0.0282 ± 0.0073
3,CUUAUCCUCUGGAUCUACUGGGUUAGCUAA,0.129 ± 0.025
4,CUUAUCCUCUGGAUCUACUGGGUAUCCUAA,0.0336 ± 0.014
5,CUUAACCUCUGGAUCUACUGGGUUUGCUAA,0.305 ± 0.066
6,CUUAUCCUCUGGAUACUACUGGGUUACCUAA,0.0816 ± 0.019
7,CUUAUCCUCUGGAUCUACUGGGAUAGCUAA,0.0182 ± 0.0088
8,CUUAAGGUCUGGAUCUACUGGGUUUACCUAA,0.0618 ± 0.011
9,CUUAAGCACUCGAUCUACUGGGUUACCUAA,0.417 ± 0.15
10,CUUAAGGUCUGGAUGUACUGGGAUACCUAA,0.0141 ± 0.01
11,CUUAAGGAGUGGAUCUACUGGGUUACCGUAA,0.0155 ± 0.0079
12,CUUAACCUCUGGAACUACUGGGUAACCUAA,0.06 ± 0.024
13,CUUAAGGACUGGAUCUAUUGGGUUACCUAA,0.0187 ± 0.0078
14,CUUAAGCUCUGGAUCAACUGGGUUUCCUAA,0.0481 ± 0.015
15,CUUAACAUCUGGAUCUACUGGGUUACCUAA,0.114 ± 0.019
16,CUUAUCGUCUCGAUCUACUGGGUUACCUAA,0.0585 ± 0.014
17,CUUAAGGACUCGAUCUACUGGGUUACCUAA,0.0128 ± 0.0065
18,CUUAAGCUCAGGAUCAACUGGGUUACCUAA,0.0432 ± 0.014
19,CUUAAGGAGUGGAUCUAGUGGGUUACCUAA,0.0231 ± 0.0069
20,CUUAUCCUCACCAUCUACUGGGUUACCUAA,0.127 ± 0.051
21,CUUAAGGUCUGGCAUCUACUGGGUUACCUAA,0.211 ± 0.069
22,CUUAUCCUCUGGAUCUACUGGGUUUCCAAA,0.134 ± 0.047
23,CUUAUCCUCUGGAUCUACUGGGUUAUCCUAA,0.204 ± 0.046
24,CUUAAGGAGUGGAUCUACUGGGUCUACCUAA,0.00823 ± 0.0039
